{"source": "PubChem BioAssay (NCI)", "note": "Compounds without any hit were thinned out: in the full panel of roughly 83,000, 20% have a hit.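 The test compound was applied at a single concentration to cells in 96-well plates for 48 hours, and percent growth was recorded.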 Values without a mark were called inactive. Calls of active or inactive are those of the source. The calls were made as follows: active = growth percent below 10; inactive = the rest."}
{"system": "SK-OV-3 ovarian", "assay": "NCI-60 one-dose screen, 48 h (100 = growth as untreated, 0 = no growth, -100 = all killed)", "settings": "10 µM unless noted"}
{"smiles": "Cn1cc(-c2nn3cc(-c4cccnc4)nc3s2)c2ccccc21", "growth": "50.7%"}
{"smiles": "COc1ccc(-c2cc(-c3cccc4ccccc34)n3c(n2)nc2ccccc23)cc1OC", "growth": "35.3%"}
{"smiles": "Cn1c2ccc(Br)cc2c2c3c(c4c5cc(F)ccc5oc4c21)C(=O)N(O)C3=O", "growth": "90.2%"}
{"smiles": "O=C(Cn1cc(CN2C(=O)c3ccc([N+](=O)[O-])cc3C2=O)nn1)Nc1ccc(F)cc1Cl", "growth": "89.7%"}
{"smiles": "O=C1c2c(c3c4ccc(Br)cc4oc3c3[nH]c4ccccc4c23)C(=O)N1CCO", "growth": "37.4%"}
{"smiles": "CCOC(=O)CC(=O)CSC1=NC2C(NN1)N(C)C(=O)N2C", "note": "(centres undefined)", "growth": "114%"}
{"smiles": "Cn1c2ccccc2c2c3c(c4c5ccc(Br)cc5oc4c21)C(=O)N(O)C3=O", "growth": "101%"}
{"smiles": "CCNCCCn1c2c(c3cc(OC)c(OC)cc3c1=O)C(=O)c1cc(OC)cnc1-2", "growth": "-32.1% (active)"}
{"smiles": "C=CCn1c(SCC(=O)Nc2cccc(C(=O)/C=C/c3cccc([N+](=O)[O-])c3)c2)nc2ccccc2c1=O", "growth": "116%"}
{"smiles": "COc1ccc2c(c1)oc1c3[nH]c4ccccc4c3c3c(c21)C(=O)N(O)C3=O", "growth": "39.1%"}
{"smiles": "COc1cc2c3c(n(CCCN4CCC[C@H]4C(N)=O)c(=O)c2cc1OC)-c1cc2c(cc1C3=O)OCO2", "growth": "-22.7% (active)"}
{"smiles": "C=CCn1c(SCC(=O)Nc2cccc(C(=O)/C=C/c3ccc(Br)cc3)c2)nc2ccccc2c1=O", "growth": "108%"}
{"smiles": "CS(=O)(=O)c1ccc2c(c1)c1c(n2C(=O)c2ccc(Cl)cc2)CCCC1", "growth": "90.3%"}
{"smiles": "COc1ccc([C@H]2[C@H](O)C(=O)N2c2cc(OC)c(OC)c(OC)c2)cc1O", "growth": "21.4%"}
{"smiles": "Cc1occc1-c1nc2s/c(=C\\c3cn(-c4ccccc4)nc3-c3ccccc3)c(=O)n2n1", "growth": "113%"}
{"smiles": "COc1cc2c3c(n(CCCNC4CCCCC4)c(=O)c2cc1OC)-c1cc2c(cc1C3=O)OCO2", "growth": "104%"}
{"smiles": "COc1ccc(-c2no[n+]([O-])c2Nc2ccccc2Br)cc1", "growth": "94.3%"}
{"smiles": "C/C(Cc1ccc(Cl)cc1)=C(/c1ccccc1)c1ccc(OCCN)cc1", "growth": "117%"}
{"smiles": "COc1cnc2c(c1)C(=O)c1c-2n(CCCNCC2CC2)c(=O)c2cc(F)ccc12", "growth": "-38% (active)"}
{"smiles": "COc1cnc2c(c1)C(=O)c1c-2n(CCCn2ccnc2)c(=O)c2cc(OC)c(OC)cc12", "growth": "-31.8% (active)"}
{"smiles": "C=CCn1c(SCC(=O)Nc2cccc(C(=O)/C=C/c3ccccc3)c2)nc2ccccc2c1=O", "growth": "122%"}
{"smiles": "COc1cc2c3c(n(CCCN4CCCC4)c(=O)c2cc1OC)-c1cc2c(cc1C3=O)OCO2", "growth": "53.7%"}
{"smiles": "N#C/C(=C\\c1ccc(-c2ccc(F)cc2)o1)C(=O)Nc1ncc(Cc2ccc(Cl)cc2Cl)s1", "growth": "107%"}
{"smiles": "Cc1ccc(-c2nnc3sc(C4=Cc5ccccc5OC=C4)nn23)cc1", "growth": "118%"}
